Assay [1] can be described thus: p53 stabilisation in HPV-positive human cells, imaging, p53-positive nuclei imaging, 24 h, 48 h (AID 1508601). The settings on record: 24/48 h.
The target in assay [2] is Cellular tumor antigen p53 (Homo sapiens) (UniProt P04637). The description is as above. The conditions noted are these: 24/48 h, stronger effect = higher value.
Where [3] appears, read: measured here: cell number at 24 h, concentration not given here.
Where [4] appears, read: measured here: cell number at 48 h, concentration not given here.
Setting [5] is: measured here: p53 positive nuclei at 24 h, concentration not given here.
[6] abbreviates: measured here: cell number at 24 h, Library stock concentration: 3.33 mM.
Setting [7] is: measured here: cell number at 48 h, Library stock concentration: 3.33 mM.
Setting [8] is: Library stock concentration: 3.33 mM.
The mark [9] stands for this setting: measured here: p53 positive nuclei at 24 h, Library stock concentration: 3.33 mM.
Setting [10] is: measured here: cell number at 24 h, Library stock concentration: 10 mM.
Setting [11] is: measured here: cell number at 48 h, Library stock concentration: 10 mM.
The mark [12] stands for this setting: Library stock concentration: 10 mM.
[13] abbreviates: measured here: p53 positive nuclei at 24 h, Library stock concentration: 10 mM.
Setting [14] is: measured here: cell number at 24 h, Library stock concentration: 80 uM.
Where [15] appears, read: measured here: cell number at 24 h, Library stock concentration: 400 uM.
Setting [16] is: measured here: cell number at 24 h, Library stock concentration: 2 mM.
The mark [17] stands for this setting: measured here: cell number at 48 h, Library stock concentration: 80 uM.
[18] abbreviates: measured here: cell number at 48 h, Library stock concentration: 400 uM.
The mark [19] stands for this setting: measured here: cell number at 48 h, Library stock concentration: 2 mM.
Setting [20] is: Library stock concentration: 80 uM.
The mark [21] stands for this setting: Library stock concentration: 400 uM.
Where [22] appears, read: Library stock concentration: 2 mM.
[23] abbreviates: measured here: p53 positive nuclei at 24 h, Library stock concentration: 80 uM.
Where [24] appears, read: measured here: p53 positive nuclei at 24 h, Library stock concentration: 400 uM.
Setting [25] is: measured here: p53 positive nuclei at 24 h, Library stock concentration: 2 mM.

Out of some 5,700 compounds screened, about 85 (1%) were called active. Rule as the data show it: active = p53-positive nuclei above about 36% (passing the limit was not always enough); inactive = the rest. The entries come from a sample that favours actives as a whole.

Cellular tumor antigen p53 (Homo sapiens), sequence (P04637 whole entry, looked up): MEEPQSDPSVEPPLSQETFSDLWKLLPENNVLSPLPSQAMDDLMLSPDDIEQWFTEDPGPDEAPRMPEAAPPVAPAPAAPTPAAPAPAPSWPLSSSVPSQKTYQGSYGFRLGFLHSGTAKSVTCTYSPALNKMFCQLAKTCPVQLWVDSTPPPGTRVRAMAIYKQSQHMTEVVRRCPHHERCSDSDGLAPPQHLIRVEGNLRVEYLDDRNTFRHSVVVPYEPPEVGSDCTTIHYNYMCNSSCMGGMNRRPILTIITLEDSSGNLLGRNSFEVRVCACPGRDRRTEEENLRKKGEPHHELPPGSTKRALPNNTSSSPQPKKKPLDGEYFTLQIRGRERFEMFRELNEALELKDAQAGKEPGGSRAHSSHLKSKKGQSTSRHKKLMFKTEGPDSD

Turning to `CCCCCCCCCCCCCCCCCC(=O)OCC`, the results for the nuclei count, normalised in assay [1] (setting [3]) and in assay [1] (setting [4]) were 111% and 110%, respectively. Besides, the p53-positive nuclei, normalised is -0.0271% (inactive) in assay [2] (concentration not given here) and -0.00774% in assay [2] (setting [5]).

As to `N=c1ccn2c(n1)OC1C(O)C(CO)OC12` (stereo not drawn), the nuclei count, normalised in assay [1] (setting [6]) worked out at 61.4%; in assay [1] (setting [7]) it was 51.8%. For the same molecule, the p53-positive nuclei, normalised in assay [2] (setting [8]) is 0.1% (inactive); in assay [2] (setting [9]), -0.25%.

Consider `Nc1cccc(OCc2ccccc2)c1`, for which the nuclei count, normalised came out at 111% in assay [1] (measured here: cell number at 24 h, Library stock concentration: 46 uM); 109% in assay [1] (measured here: cell number at 24 h, Library stock concentration: 278 uM); 109% in assay [1] (measured here: cell number at 24 h, Library stock concentration: 1.67 mM); 99% in assay [1] (setting [10]); 106% in assay [1] (measured here: cell number at 48 h, Library stock concentration: 46 uM); 111% in assay [1] (measured here: cell number at 48 h, Library stock concentration: 278 uM). Further, the nuclei count, normalised was 109% in assay [1] (measured here: cell number at 48 h, Library stock concentration: 1.67 mM) and 103% in assay [1] (setting [11]). The p53-positive nuclei, normalised in assay [2] (Library stock concentration: 46 uM) is -0.0623% (inactive); in assay [2] (Library stock concentration: 278 uM), -0.108% (inactive); in assay [2] (Library stock concentration: 1.67 mM), 0.151% (inactive); in assay [2] (setting [12]), 0.0982% (inactive); in assay [2] (measured here: p53 positive nuclei at 24 h, Library stock concentration: 46 uM) it was -0.0998%; in assay [2] (measured here: p53 positive nuclei at 24 h, Library stock concentration: 278 uM), -0.155%. For the same molecule, the p53-positive nuclei, normalised in assay [2] (measured here: p53 positive nuclei at 24 h, Library stock concentration: 1.67 mM) was 0.0148%; in assay [2] (setting [13]), -0.152%.

Regarding `CN1CC[C@H](c2c(O)cc(O)c3c(=O)cc(-c4ccccc4Cl)oc23)C(O)C1` (stereo partly drawn), the nuclei count, normalised came out at 104% in assay [1] (setting [14]); 38.3% in assay [1] (setting [15]); 28.8% in assay [1] (setting [16]); 19.7% in assay [1] (setting [6]); 27.3% in assay [1] (setting [10]); 113% in assay [1] (setting [17]). The nuclei count, normalised in assay [1] (setting [18]) came to 25.6%; in assay [1] (setting [19]), 21.8%; in assay [1] (setting [7]), 16%; in assay [1] (setting [11]) it was 20.2%. The p53-positive nuclei, normalised in assay [2] (setting [20]) is 0.113% (inactive); in assay [2] (setting [21]), 48.4% (inactive); in assay [2] (setting [22]), 4.92% (inactive); in assay [2] (setting [8]), 8.28% (inactive); in assay [2] (setting [12]), 4.03% (inactive); in assay [2] (setting [23]) it was -0.107%. Also, the p53-positive nuclei, normalised came to 2.03% in assay [2] (setting [24]), 0.196% in assay [2] (setting [25]), 0.472% in assay [2] (setting [9]) and 0.419% in assay [2] (setting [13]).

`CN1CCC(c2c(O)cc(O)c3c(=O)cc(-c4ccccc4Cl)oc23)C1CO` (stereo not drawn): the nuclei count, normalised in assay [1] (setting [14]) is 103%; in assay [1] (setting [15]), 85.7%; in assay [1] (setting [16]) it was 35.8%; in assay [1] (setting [6]) it was 33.3%; in assay [1] (setting [10]) it was 24.1%; in assay [1] (setting [17]) it was 106%. The nuclei count, normalised in assay [1] (setting [18]) was 84.1%; in assay [1] (setting [19]), 23.2%; in assay [1] (setting [7]), 26.2%; in assay [1] (setting [11]), 17.3%. Also, the p53-positive nuclei, normalised was 0.295% (inactive) in assay [2] (setting [20]); 16% (inactive) in assay [2] (setting [21]); 66% (active) in assay [2] (setting [22]); 49.6% (inactive) in assay [2] (setting [8]); 30.8% (inactive) in assay [2] (setting [12]); 0.32% in assay [2] (setting [23]). In addition, the p53-positive nuclei, normalised in assay [2] (setting [24]) came out at 6.89%; in assay [2] (setting [25]), 3.25%; in assay [2] (setting [9]), 3.39%; in assay [2] (setting [13]), 6.32%.

Regarding `CN1CCC(c2c(O)cc(O)c3c(=O)cc(-c4ccccc4Cl)oc23)C(O)C1` (stereo not drawn), the nuclei count, normalised amounted to 79.6% in assay [1] (setting [14]); 49.2% in assay [1] (setting [15]); 29.8% in assay [1] (setting [16]); 27.6% in assay [1] (setting [10]); 57.1% in assay [1] (setting [17]); 29.5% in assay [1] (setting [18]). In addition, the nuclei count, normalised was 16% in assay [1] (setting [19]) and 17.8% in assay [1] (setting [11]). For the same molecule, the p53-positive nuclei, normalised is 5.98% (inactive) in assay [2] (setting [20]); 41.3% (inactive) in assay [2] (setting [21]); 13.9% (inactive) in assay [2] (setting [22]); 7.27% (inactive) in assay [2] (setting [12]); 1.3% in assay [2] (setting [23]); 7.22% in assay [2] (setting [24]). In addition, the p53-positive nuclei, normalised in assay [2] (setting [25]) was determined as 0.675%; in assay [2] (setting [13]), 0.446%.

For the molecule `CCCCC[C@H](O)/C=C/[C@@H]1[C@@H](C/C=C\CCCC(=O)NCC)[C@@H](O)C[C@H]1O`, the nuclei count, normalised stood at 106% in assay [1] (setting [3]) and 102% in assay [1] (setting [4]). The p53-positive nuclei, normalised is 0.015% (inactive) in assay [2] (concentration not given here) and -0.0692% in assay [2] (setting [5]).

With `O=C(/C=C/c1cccc(C(=O)NO)c1)NO`, the nuclei count, normalised in assay [1] (setting [3]) is 114%; in assay [1] (setting [4]) it was 107%. The p53-positive nuclei, normalised was 0.114% (inactive) in assay [2] (concentration not given here) and 0.124% in assay [2] (setting [5]).

In the case of `O=C(C=Cc1cccc(S(=O)(=O)Nc2ccccc2)c1)NO`, the nuclei count, normalised worked out at 108% in assay [1] (setting [14]); 107% in assay [1] (setting [15]); 94.6% in assay [1] (setting [16]); 58% in assay [1] (setting [6]); 52.5% in assay [1] (setting [10]); 101% in assay [1] (setting [17]). Besides, the nuclei count, normalised in assay [1] (setting [18]) is 95.8%; in assay [1] (setting [19]) it was 77.3%; in assay [1] (setting [7]), 40.2%; in assay [1] (setting [11]), 30.4%. In addition, the p53-positive nuclei, normalised in assay [2] (setting [20]) was 3.46% (inactive); in assay [2] (setting [21]), 0.535% (inactive); in assay [2] (setting [22]), 5.33% (inactive); in assay [2] (setting [8]), 46% (active); in assay [2] (setting [12]), 76% (active); in assay [2] (setting [23]) it was 0.856%. The p53-positive nuclei, normalised worked out at 1.2% in assay [2] (setting [24]), 10.1% in assay [2] (setting [25]), 51% in assay [2] (setting [9]) and 64.7% in assay [2] (setting [13]).

The record behind these values is PubChem BioAssay AID1508601 (ICCB-Longwood Screening Facility, Harvard Medical School, 2020).
